# About 79,000 compounds went through this panel and 15% of them were active in at least one assay; those are over-represented in the sample as a whole. Values without a mark were called inactive. Active and inactive are the calls of the source. No stated cut-off is given here; in the data, active means growth inhibition above about 70%; inactive means the rest.
# How the values were obtained:
# [1] = NCI Yeast Anticancer Drug Screen. Data for the rad52 strain (AID 147);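 further: 0% = growth of vehicle-treated control cultures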; details: S. cerevisiae rad52 mutant growth inhibition, hits give high values
# In short: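 Genetically altered yeast (DNA damage repair defect) treated with compound; inhibition calculated relative to vehicle.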
# [2] = NCI Yeast Anticancer Drug Screen. Data for the wt1 strain (AID 149);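 further: 0% = growth of vehicle-treated wt1 cultures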; details: S. cerevisiae wt1 strain (SPY 50644) growth inhibition, hits give high values
# In short: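 Using yeast strain wt1, compound-induced growth inhibition was determined against vehicle-treated cultures.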
# [3] = NCI Yeast Anticancer Drug Screen. Data for the rad50EPP+ strain (AID 151);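 further: 0% = growth of vehicle-treated control cultures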; details: S. cerevisiae rad50 mutant strain, hits give high values
# In short: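 Strain rad50EPP+; compound exposure; % growth inhibition vs vehicle.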
# [4] = NCI Yeast Anticancer Drug Screen. Data for the mgt1 strain (AID 153); details: S. cerevisiae mgt1 mutant growth inhibition, hits give high values
# In short: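 Read-out: yeast growth inhibition vs vehicle control. Strain mgt1, drawn from a panel altered in DNA damage repair or cell cycle control.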
# [5] = NCI Yeast Anticancer Drug Screen. Data for the rad50 strain (AID 155);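 further: 0% = growth of vehicle-only cultures of the same strain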; details: S. cerevisiae rad50 strain growth inhibition, hits give high values
# In short: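 Relative growth inhibition (compound vs vehicle) was measured in yeast with a defined repair-gene alteration.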
# [6] = NCI Yeast Anticancer Drug Screen. Data for the mec2-1 strain (AID 157); details: S. cerevisiae mec2-1 strain, hits give high values
# In short: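 Cells of the genetically defined mec2-1 yeast strain are incubated with test compound. Inhibition of growth is calculated against vehicle-treated controls.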
# [7] = NCI Yeast Anticancer Drug Screen. Data for the rad14 strain (AID 159);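 further: 0% = growth of vehicle-treated control cultures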; details: S. cerevisiae rad14 strain growth inhibition, hits give high values
# In short: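 Screen for anticancer potential: a yeast strain altered in DNA damage repair is grown with compound, and reduced growth is quantified against vehicle controls.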
# [8] = NCI Yeast Anticancer Drug Screen. Data for the sgs1 mgt1 strain (AID 161);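 further: 0% = growth of cultures given vehicle only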; details: S. cerevisiae sgs1 mgt1 strain, hits give high values
# In short: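 Genetically altered yeast, compound exposure, growth inhibition relative to vehicle.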
# [9] = NCI Yeast Anticancer Drug Screen. Data for the CLN2oe strain (AID 163);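 further: 0% = growth of vehicle-only control cultures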; details: S. cerevisiae CLN2oe strain, hits give high values
# In short: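 Strain altered in cell-cycle control, incubated with compound; growth compared to solvent-treated controls.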
# [10] = NCI Yeast Anticancer Drug Screen. Data for the cln2 rad14 strain (AID 165);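 further: 0% = growth equal to vehicle treated cultures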; details: S. cerevisiae cln2 rad14 strain, hits give high values
# In short: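 The screen exposed genetically defined yeast (cln2 rad14) to test compounds and scored growth inhibition relative to vehicle-treated controls.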
# [11] = NCI Yeast Anticancer Drug Screen. Data for the bub3 strain (AID 167); details: S. cerevisiae bub3 mutant strain, hits give high values
# In short: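 Screening used yeast with an engineered genetic alteration affecting cell cycle control. Compound-exposed cultures were compared with vehicle cultures, and reduced growth was taken as inhibition.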
# [12] = NCI Yeast Anticancer Drug Screen. Data for the wt2 strain (AID 169);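 further: 0% = growth of vehicle-treated yeast cultures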; details: S. cerevisiae wt2 strain growth inhibition, hits give high values
# In short: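 Steps: yeast strain treated with compound; growth recorded; inhibition calculated relative to cultures given vehicle alone.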
# [13] = NCI Yeast Anticancer Drug Screen. Data for the mlh1 strain (AID 171);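 further: 0% = growth of vehicle-treated control cultures of the same strain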; details: S. cerevisiae mlh1 strain growth inhibition, hits give high values
# In short: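 Yeast screen: mutant strain plus compound, growth scored against vehicle control wells.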
# [14] = NCI Yeast Anticancer Drug Screen. Data for the sgs1 strain (AID 173);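 further: 0% = growth of vehicle-only control cultures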; details: S. cerevisiae sgs1 mutant, hits give high values
# In short: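 Inhibition of yeast growth served as the measure. The mutant strain was treated with each compound, and growth was normalised to cultures receiving vehicle alone.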
# [15] = NCI Yeast Anticancer Drug Screen. Data for the mlh1 rad18 strain (AID 175); details: S. cerevisiae mlh1 rad18 strain growth inhibition, hits give high values
# In short: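 Compound-treated yeast growth, normalised to vehicle controls. Strain bears defined DNA repair mutations.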
# [16] = NCI Yeast Anticancer Drug Screen. Data for the rad18 strain (AID 177); details: S. cerevisiae rad18 mutant growth inhibition, hits give high values
# In short: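 Inhibition values reflect reduced yeast growth compared with vehicle-treated controls, using a strain engineered with a DNA damage repair defect.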
# [17] = at 5.0 µM (retest, dose inferred, filed as 0.5)
# [18] = at 50.0 µM (retest, dose inferred, filed as 5.0)
compound,measurement,setting,value
CN(N=O)C(=O)Nc1ccc(C(=O)O)cc1,growth inhibition,[1]; at 1.2 µM,1%
same,growth inhibition,[1]; at 3.7 µM,3%
same,growth inhibition,[1]; at 11.0 µM,8%
same,growth inhibition,[1]; at 33.0 µM,29%
same,growth inhibition,[1]; at 100.0 µM,62%
same,growth inhibition,[2]; at 1.2 µM,-2%
same,growth inhibition,[2]; at 3.7 µM,-3%
same,growth inhibition,[2]; at 11.0 µM,-2%
same,growth inhibition,[2]; at 33.0 µM,-2%
same,growth inhibition,[2]; at 100.0 µM,2%
same,growth inhibition,[3]; at 1.2 µM,-1%
same,growth inhibition,[3]; at 3.7 µM,0%
same,growth inhibition,[3]; at 11.0 µM,3%
same,growth inhibition,[3]; at 33.0 µM,12%
same,growth inhibition,[3]; at 100.0 µM,31%
same,growth inhibition,[4]; at 1.2 µM,0%
same,growth inhibition,[4]; at 3.7 µM,3%
same,growth inhibition,[4]; at 11.0 µM,15%
same,growth inhibition,[4]; at 33.0 µM,28%
same,growth inhibition,[4]; at 100.0 µM,36%
same,growth inhibition,[5]; at 1.2 µM,2%
same,growth inhibition,[5]; at 3.7 µM,11%
same,growth inhibition,[5]; [17],12%
same,growth inhibition,[5]; at 11.0 µM,19%
same,growth inhibition,[5]; at 33.0 µM,44%
same,growth inhibition,[5]; [18],68%
same,growth inhibition,[5]; at 50.0 µM,65.3%
same,growth inhibition,[5]; at 100.0 µM,77% (active)
same,growth inhibition,[6]; at 1.2 µM,-10%
same,growth inhibition,[6]; at 3.7 µM,1%
same,growth inhibition,[6]; [17],-8%
same,growth inhibition,[6]; at 11.0 µM,-6%
same,growth inhibition,[6]; at 33.0 µM,-7%
same,growth inhibition,[6]; [18],37%
same,growth inhibition,[6]; at 50.0 µM,7.8%
same,growth inhibition,[6]; at 100.0 µM,19%
same,growth inhibition,[7]; at 1.2 µM,-4%
same,growth inhibition,[7]; at 3.7 µM,6%
same,growth inhibition,[7]; at 11.0 µM,-1%
same,growth inhibition,[7]; at 33.0 µM,2%
same,growth inhibition,[7]; at 100.0 µM,8%
same,growth inhibition,[8]; [17],43%
same,growth inhibition,[8]; [18],80% (active)
same,growth inhibition,[8]; at 50.0 µM,62.6%
same,growth inhibition,[9]; at 1.2 µM,-4%
same,growth inhibition,[9]; at 3.7 µM,-3%
same,growth inhibition,[9]; at 11.0 µM,-6%
same,growth inhibition,[9]; at 33.0 µM,-9%
same,growth inhibition,[9]; at 100.0 µM,-1%
same,growth inhibition,[10]; [17],-45%
same,growth inhibition,[10]; [18],-4%
same,growth inhibition,[10]; at 50.0 µM,2.05%
same,growth inhibition,[11]; at 1.2 µM,-14%
same,growth inhibition,[11]; at 3.7 µM,-8%
same,growth inhibition,[11]; [17],-16%
same,growth inhibition,[11]; at 11.0 µM,-5%
same,growth inhibition,[11]; at 33.0 µM,-9%
same,growth inhibition,[11]; [18],6%
same,growth inhibition,[11]; at 50.0 µM,-14.2%
same,growth inhibition,[11]; at 100.0 µM,-8%
same,growth inhibition,[12]; at 1.2 µM,-3%
same,growth inhibition,[12]; at 3.7 µM,-2%
same,growth inhibition,[12]; at 11.0 µM,-1%
same,growth inhibition,[12]; at 33.0 µM,0%
same,growth inhibition,[12]; at 100.0 µM,6%
same,growth inhibition,[13]; at 1.2 µM,-6%
same,growth inhibition,[13]; at 3.7 µM,1%
same,growth inhibition,[13]; at 11.0 µM,-1%
same,growth inhibition,[13]; at 33.0 µM,-21%
same,growth inhibition,[13]; at 100.0 µM,-12%
same,growth inhibition,[14]; at 1.2 µM,2%
same,growth inhibition,[14]; at 3.7 µM,8%
same,growth inhibition,[14]; at 11.0 µM,20%
same,growth inhibition,[14]; at 33.0 µM,35%
same,growth inhibition,[14]; at 100.0 µM,55%
same,growth inhibition,[15]; [17],16%
same,growth inhibition,[15]; [18],51%
same,growth inhibition,[15]; at 50.0 µM,32.9%
same,growth inhibition,[16]; at 1.2 µM,18%
same,growth inhibition,[16]; at 3.7 µM,47%
same,growth inhibition,[16]; at 11.0 µM,81% (active)
same,growth inhibition,[16]; at 33.0 µM,90% (active)
same,growth inhibition,[16]; at 100.0 µM,93% (active)
